Data as given in PubChem BioAssay AID2330 (Broad Institute, 2010).
The whole screen tested about 37,000 compounds, of which about 2,800 (7.6%) were called active. Inconclusive results (about 1%) are left out. Only a selection was taken, and actives are over-represented in it overall. Values without a mark were called inactive. Rule as the data show it: active = inhibition above about 80%; inconclusive = no clear call, values can overlap the other calls; inactive = below that.

test: NOMO-1 AML cell viability reduction, primary screen, STK33 inhibitor project, CellTiter-Glo luminescence (AID 2330); conditions: NOMO-1 AML viability, 72 h, hits give high values, concentration not given here

Row | SMILES | inhibition
1 | N#C/C(=C\c1ccc(O)c(O)c1)C(=O)NCc1ccccc1 | 133% (active)
2 | Oc1cc2c(cc1O)CN(C(=S)NCCc1ccc(Cl)cc1)CCC2 | 96.6% (active)
3 | COc1cc(NC(=O)COc2ccc(Br)cc2)ccc1NC(=O)c1ccccc1Cl | 13.7%
4 | COC(=O)C1=C(C)Nc2c(c(=O)n(C)c(=O)n2C)C1c1cccc(OCc2ccccc2)c1 (stereo not given) | 7.28%
5 | C[C@H]1CN([C@@H](C)CO)C(=O)c2cccc(NS(=O)(=O)c3ccc(F)cc3)c2O[C@@H]1CN(C)Cc1ccncc1 | -1.34%
6 | C[C@@H]1CN([C@H](C)CO)C(=O)Cc2cc(NC(=O)Nc3cccc4ccccc34)ccc2O[C@@H]1CN(C)Cc1ccc(C(=O)O)cc1 | 20.5%
7 | CC(C)NC(=O)Nc1ccc2c(c1)CC(=O)N([C@H](C)CO)C[C@H](C)[C@H](CN(C)Cc1ccc3c(c1)OCO3)O2 | 14.7%
8 | C[C@@H]1CN([C@@H](C)CO)C(=O)c2cccc(NC(=O)CCCCCC(=O)Nc3ccccc3N)c2O[C@H]1CN(C)C(=O)Nc1cccc2ccccc12 | 10.8%
9 | COc1ccc(CN(C)C[C@H]2Oc3ccc(NS(=O)(=O)c4c(C)noc4C)cc3CC(=O)N([C@H](C)CO)C[C@H]2C)cc1 | 5.72%
10 | Cc1ccc(S(=O)(=O)Nc2ccc3c(c2)C(=O)N([C@H](C)CO)C[C@H](C)[C@H](CN(C)Cc2ccccc2)OCCCC[C@@H](C)O3)cc1 | 45.3%
11 | COc1cc([C@H]2OC[C@H]3[C@@H]2CO[C@@H]3c2cc(OC)c(O[C@@H]3O[C@H](CO)[C@@H](O)[C@H](O)[C@H]3O)c(OC)c2)cc(OC)c1O | -2.62%
12 | C[C@@H]1CN([C@H](C)CO)C(=O)c2cc(NC(=O)CCN3CCOCC3)ccc2O[C@H]1CN(C)Cc1ccc(Oc2ccccc2)cc1 | 5.92%
13 | COc1ccc(-c2nnc(SCC(=O)O)n2-c2ccccc2)cc1OC | -16.5%
14 | O=C(OCC1OC(Oc2ccc(O)cc2COC(=O)C2(O)C(O)CCC(O)C2O)C(O)C(O)C1O)c1ccccc1 (stereo not given) | 17%
15 | C[C@H]1CN([C@@H](C)CO)C(=O)c2cc(NC(=O)Cc3cn(C)c4ccccc34)ccc2O[C@@H]1CN(C)Cc1ccc(Cl)c(Cl)c1 | 87.6% (active)
16 | C[C@@H]1CN([C@H](C)CO)C(=O)c2cc(NC(=O)Nc3ccccc3)ccc2O[C@H]1CN(C)Cc1ccc(Cl)c(Cl)c1 | -8.23%
17 | COC(=O)c1cc(OC)c(OC)cc1NC(=O)COc1ccccc1Cl | -12.9%
18 | CCc1cc(C)cc(OCC(O)Cn2cnc3ccccc32)c1 (stereo not given) | 50.9%
19 | Cc1ccc(S(=O)(=O)N(C)C[C@@H]2Oc3ccc(NC(=O)Cc4ccccc4)cc3CC(=O)N([C@H](C)CO)C[C@H]2C)cc1 | 53.4%
20 | Cc1cc(C(=O)Nc2cccc3c2O[C@@H](CN(C)C(=O)Nc2ccc4c(c2)OCO4)[C@H](C)CN([C@@H](C)CO)C3=O)n(C)n1 | 11.4%
21 | Nc1nnc(SCC(=O)Nc2ccc(Cl)cc2O)s1 | 14.9%
22 | C[C@H](CO)N1C[C@H](C)[C@H](CN(C)S(=O)(=O)c2cccs2)Oc2ccc(NS(=O)(=O)c3ccc(Cl)cc3)cc2CC1=O | 12.4%
23 | COc1ccc(S(=O)(=O)N(C)C[C@H]2Oc3ccc(NS(C)(=O)=O)cc3C(=O)N([C@H](C)CO)C[C@H]2C)cc1 | -0.557%
24 | C[C@@H]1CN([C@H](C)CO)C(=O)Cc2cc(NC(=O)c3ccncc3)ccc2O[C@H]1CN(C)S(=O)(=O)c1cccs1 | 13.9%

Row | SMILES | inhibition
25 | O=C(c1cc([N+](=O)[O-])ccc1NCc1cccnc1)N1CCOCC1 | -0.79%
26 | COc1ccc(S(=O)(=O)Nc2ccc3c(c2)C(=O)N([C@@H](C)CO)C[C@H](C)[C@H](CN(C)Cc2ccc(C(F)(F)F)cc2)O3)cc1 | 50.5%
27 | CC[C@]1(O)C[C@@H]2CN(CCc3c([nH]c4ccccc34)[C@@](C(=O)OC)(c3cc4c(cc3OC)N(C)[C@H]3[C@@](O)(C(=O)OC)[C@H](OC(C)=O)[C@]5(CC)C=CCN6CC[C@]43[C@@H]65)C2)C1 | 112% (active)
28 | COc1ccc(S(=O)(=O)Nc2cccc3c2O[C@@H](CN(C)S(=O)(=O)c2c(C)noc2C)[C@@H](C)CN([C@H](C)CO)C3=O)cc1 | 0.67%
29 | Cc1ccc(S(=O)(=O)Nc2ccc3c(c2)CC(=O)N([C@H](C)CO)C[C@@H](C)[C@H](CN(C)Cc2ccc(C(F)(F)F)cc2)O3)cc1 | 108% (active)
30 | COc1ccc(S(=O)(=O)Nc2ccc3c(c2)C(=O)N([C@H](C)CO)C[C@H](C)[C@@H](CN(C)Cc2ccc(-c4ccccc4)cc2)O3)cc1 | 39.1%
31 | COc1ccc(S(=O)(=O)N(C)C[C@H]2Oc3ccc(N(C)C)cc3C(=O)N([C@@H](C)CO)C[C@@H]2C)cc1 | 11.7%
32 | Cc1noc(C)c1NC(=O)Nc1cccc2c1O[C@H](CN(C)C(=O)Nc1ccccc1)[C@@H](C)CN([C@H](C)CO)C2=O | 30.8%
33 | CC(C)NC(=O)Nc1ccc2c(c1)C(=O)N([C@@H](C)CO)C[C@@H](C)[C@H](CN(C)Cc1ccc(Cl)c(Cl)c1)O2 | 44.5%
34 | CN1C(=O)CC(c2ccccc2)C1=O (stereo not given) | 14.7%
35 | C[C@@H]1CN([C@@H](C)CO)C(=O)c2cccc(NC(=O)c3nc4ccccc4s3)c2O[C@@H]1CN(C)Cc1ccc(Cl)c(Cl)c1 | 87.1% (active)
36 | CC1CCCCC1NC(=O)CSc1nnc(N)s1 (stereo not given) | 13.1%
37 | CCn1c(SCC(=O)c2ccc(OC)cc2)nnc1-c1ccc(Cl)cc1Cl | -7.21%
38 | COC(=O)c1ccc(NCc2cc(O)ccc2O)cc1 | 96.2% (active)
39 | O=C(CSc1nc(O)cc(=O)n1-c1ccccc1F)Nc1ccc(Cl)cc1Cl | 9.63%
40 | COc1cc(C2OC(c3ccc(O)c(OC)c3)C(C)(O)C2C)ccc1O (stereo not given) | 119% (active)
41 | C[C@H]1CN([C@@H](C)CO)C(=O)Cc2cc(NC(=O)Nc3ccc4c(c3)OCO4)ccc2O[C@H]1CN(C)CC1CC1 | 11.8%
42 | COc1ccc(CCn2c(C)nc(=O)c(-c3ccccc3)c2C)cc1OC | 2.96%
43 | COc1ccc(NC(=O)c2ccc(OCC(=O)Nc3ccccc3F)cc2)cc1Cl | 19.2%
44 | Cc1noc(C)c1S(=O)(=O)Nc1ccc2c(c1)CC(=O)N([C@H](C)CO)C[C@H](C)[C@H](CN(C)S(=O)(=O)c1cn(C)cn1)O2 | -3.68%
45 | COC(=O)c1c(NC(=O)c2cc(-c3ccccn3)nc3ccc(Br)cc23)sc(C(=O)N(C)C)c1C | 85.7% (active)
46 | C[C@H]1CN([C@@H](C)CO)C(=O)c2cccc(NC(=O)CCCCCC(=O)Nc3ccccc3N)c2O[C@@H]1CN(C)CC1CCCCC1 | 139% (active)
47 | COc1ccc(S(=O)(=O)Nc2cccc3c2O[C@@H](CN(C)Cc2ccc(-c4ccccc4)cc2)[C@H](C)CN([C@H](C)CO)C3=O)cc1 | 22.4%
48 | O=C(Nc1ccc(Cl)cc1C(=O)NCc1ccco1)c1ccco1 | 31.2%

Row | SMILES | inhibition
49 | COc1ccc(NC(=O)C(=O)NCC(=O)Nc2cccc(C(F)(F)F)c2)cc1 | 14%
50 | COc1ccc(S(=O)(=O)N(C)C[C@H]2Oc3ccc(NC(=O)Nc4c(C)noc4C)cc3C(=O)N([C@H](C)CO)C[C@H]2C)cc1 | 8.03%
51 | COC(=O)c1ccc(NC(=O)CSc2nc(-c3ccccc3)cc(=O)[nH]2)cc1 | 0.0616%
52 | COc1ccc2nc(SCC(=O)Nc3ccc(I)cc3)[nH]c2c1 | 6.89%
53 | C[C@@H]1CN([C@@H](C)CO)C(=O)c2cccc(N(C)C)c2O[C@H]1CN(C)S(=O)(=O)c1cccs1 | 22.8%
54 | C[C@H]1CN([C@@H](C)CO)C(=O)c2cccc(NC(=O)Nc3ccccc3)c2O[C@H]1CN(C)Cc1ccc(Oc2ccccc2)cc1 | 18.8%
55 | COc1ccc(NC(=O)Nc2ccc3c(c2)CC(=O)N([C@@H](C)CO)C[C@@H](C)[C@@H](CN(C)Cc2ccc(C(F)(F)F)cc2)O3)cc1 | 101% (active)
56 | C[C@H]1CN([C@@H](C)CO)C(=O)c2cc(NC(=O)Nc3ccccc3)ccc2O[C@H]1CN(C)S(C)(=O)=O | 15.5%
57 | COc1cc(-c2coc3cc(O[C@@H]4O[C@H](CO)[C@@H](O)[C@H](O)[C@H]4O)c(OC)c(O)c3c2=O)cc(O)c1OC | -24%
58 | Cc1ccc(CC2C(=O)N(c3cccc(C(F)(F)F)c3)C(=O)C2C)cc1 (stereo not given) | 54.7%
59 | COc1cc(O[C@@H]2O[C@H](CO[C@H]3OC[C@](O)(COC(=O)c4ccc(O)c(OC)c4)[C@H]3O)[C@@H](O)[C@H](O)[C@H]2O)ccc1O | 120% (active)
60 | COC(=O)COc1cccc(NC(=O)c2cc(OC)c(OC)c(OC)c2)c1 | 124% (active)
61 | CN1CCN(CC(=O)Nc2sc3c(c2C#N)CCC(C(C)(C)C)C3)CC1 (stereo not given) | 115% (active)
62 | Cc1cc(Cl)ccc1NC(=O)CN(c1ccc(Cl)c(Cl)c1)S(C)(=O)=O | 16%
63 | COc1ccc(NC(=O)N(C)C[C@@H]2Oc3c(NC(=O)Nc4cccc5ccccc45)cccc3C(=O)N([C@@H](C)CO)C[C@H]2C)cc1 | 33.8%
64 | O=C(O)CCSc1nnc2c(n1)[nH]c1ccccc12 | 16.8%
65 | Cc1noc(C)c1S(=O)(=O)Nc1ccc2c(c1)CC(=O)N([C@H](C)CO)C[C@@H](C)[C@@H](CN(C)Cc1ccc(C(=O)O)cc1)O2 | -16.8%
66 | O=C(Nc1ccccc1)Nc1ccc(C2SCCS2)cc1 | 89.9% (active)
67 | C[C@@H]1CN([C@H](C)CO)C(=O)c2cccc(NC(=O)Nc3cccc4ccccc34)c2O[C@@H]1CN(C)C(=O)Nc1cccc2ccccc12 | 10.3%
68 | CC1CCC(C(C)C)C(=O)/C1=C\c1ccc(NC(=O)CCC(=O)O)cc1 (stereo not given) | 10%
69 | C[C@@H]1CN([C@@H](C)CO)C(=O)c2cc(NS(=O)(=O)c3cn(C)cn3)ccc2O[C@@H]1CN(C)Cc1ccc(C(=O)Nc2ccccc2N)cc1 | 5.34%
70 | C[C@H]1CN([C@@H](C)CO)C(=O)c2cccc(NC(=O)CCCCCC(=O)Nc3ccccc3N)c2O[C@H]1CN(C)C(=O)Nc1ccccc1 | 10.1%
